Assay outcomes deposited in PubChem by National Center for Advancing Translational Sciences (NCATS).
gsp antagonist = gsp mutant antagonism; hit rate 0.4% among 340,000; gsp-mutant cells, cAMP HTRF, 30 min; AID 624288; Potency, µM (doses to about 76.9 µM), without a hit: top-dose activity change, negative = inhibition, actives largely listed as inhibitors; calls by dose curve; cell line not stated here;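 also: intracellular cAMP measured with PDE inhibitor Ro 20-1724 present during compound exposure; potency is read from the fitted curve at half-maximal effect; % is scaled to controls: 0 for no effect and ±100 for the full control effect; nearly all actives have a fitted effect of over 65% in size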
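Measurement of cellular cAMP by homogeneous time-resolved fluorescence following a 30 min compound exposure at 37C. The PDE inhibitor […] was present throughout; the assay buffer was DPBS with 0.05% BSA and 0.005% Tween 20.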
Giardia killer = Giardia lamblia killing; hit rate 0.15% among 340,000; activity change, % at 7.66 µM, hits read low; Giardia lamblia trophozoite viability; in the data active = activity change below about -80%; inconclusive = between about -30% and that limit;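 also: parasites exposed to compound for two days anaerobically before the ATP read; % is scaled to controls: 0 for no effect and ±100 for the full control effect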
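Killing of trophozoites was scored by loss of ATP luminescence after a 48 hrs anaerobic exposure to compounds at 37 deg C, using 100 cells per well.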
Coupling enz = inhibits coupling enzyme system, counter-screen for aldolase hits. coupling enzyme system counterscreen, AmpLite Red fluorescence. activity change, negative = inhibition, % at 58.2 µM, hits read low. hit rate 0.67% among 290,000; in the data active = activity change below about -30%; also: % is scaled to controls: 0 for no effect and ±100 for the full control effect
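Final compound at 57.5 uM, incubated 10 min at RT with coupling enzyme reagent (glyceraldehyde-3-phosphate), then 20 min with substrate and AmpLite Red detection. Fluorescence read at 525/598 nm; tests interference with the coupling assay, not aldolase inhibition.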
gsp ag = agonists of gsp mutant (McCune-Albright syndrome). gsp mutant cells, cAMP HTRF, 30 min. Potency, µM (highest dose often 76.9 µM), inactives show at the top dose activation (cAMP increase), usual class: activators. hit rate 0.13% among 340,000. AID 624287; active = well fitted activation curve with a large enough effect; inconclusive = small, poorly fitted or top-dose-only effect, or another doubt; inactive = no such curve, though single readings can be large or run the other way; cell line not stated here;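 also: phosphodiesterase inhibitor Ro 20-1724 added with compounds to block cAMP breakdown; potency is read from the fitted curve at half-maximal effect; nearly all actives have a fitted effect of over 60% in size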
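Cells stably selected in G418 were plated at 2000/well, grown 16-24 hr, then given compounds in DMSO with the PDE inhibitor […] (300 uM solution added) for 30 min at 37C; cAMP was read by HTRF.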
RXFP1 ag = agonists of human relaxin receptor RXFP1. HEK293T-RXFP1 cAMP TR-FRET, 30 min; response scale: percent of porcine relaxin response, buffer zero. Potency, µM (series often up to 57.5 µM), for inactives: at the top dose activation, hits mostly activators. hit rate 0.3% among 370,000. AID 2676. Q9HBX9; active = well fitted activation curve with a large enough effect; inconclusive = small, poorly fitted or top-dose-only effect; also: potency is read from the fitted curve at half-maximal effect; % is scaled to controls: 0 for no effect and ±100 for the full control effect; nearly all actives have a fitted effect of over 60% in size
Target sequence (Q9HBX9 whole entry, looked up): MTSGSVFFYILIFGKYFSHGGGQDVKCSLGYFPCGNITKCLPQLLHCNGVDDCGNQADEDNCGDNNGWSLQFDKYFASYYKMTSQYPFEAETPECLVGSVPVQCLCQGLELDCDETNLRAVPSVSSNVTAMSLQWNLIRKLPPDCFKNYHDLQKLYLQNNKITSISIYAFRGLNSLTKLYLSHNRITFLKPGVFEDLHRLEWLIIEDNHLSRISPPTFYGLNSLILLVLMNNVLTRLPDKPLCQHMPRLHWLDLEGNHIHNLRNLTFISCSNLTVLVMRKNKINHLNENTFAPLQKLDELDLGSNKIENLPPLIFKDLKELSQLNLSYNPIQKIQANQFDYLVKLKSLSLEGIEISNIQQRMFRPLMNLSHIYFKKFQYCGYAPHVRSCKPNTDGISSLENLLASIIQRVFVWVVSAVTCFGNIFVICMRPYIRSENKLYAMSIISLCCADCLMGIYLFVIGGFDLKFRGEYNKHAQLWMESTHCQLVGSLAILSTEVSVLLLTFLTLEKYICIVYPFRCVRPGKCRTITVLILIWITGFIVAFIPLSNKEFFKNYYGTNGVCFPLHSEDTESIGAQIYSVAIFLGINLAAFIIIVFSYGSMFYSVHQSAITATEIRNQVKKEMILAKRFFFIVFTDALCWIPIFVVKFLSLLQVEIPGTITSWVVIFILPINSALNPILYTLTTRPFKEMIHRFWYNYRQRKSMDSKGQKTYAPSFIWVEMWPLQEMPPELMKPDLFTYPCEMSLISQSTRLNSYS
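Agonist response is measured as cAMP accumulation in an RXFP1-transfected HEK293T line under PDE4 inhibition. Values are scaled between buffer-only and 29 nM porcine relaxin, and EC50s come from standard Hill equation fits.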
RXFP1 antag = blocks the human relaxin receptor RXFP1 | Q9HBX9 | activity change, negative = inhibition, % at 57.5 µM | HEK293-RXFP1, relaxin-stimulated cAMP HTRF, 30 min; active compounds read low | hit rate 0.59% among 350,000;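 active = activity change of -60% or lower, but not beyond a set lower limit; inconclusive = change between -60% and -40%, or beyond the set limit; inactive = change above -40%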; also: % is scaled to controls: 0 for no effect and ±100 for the full control effect
Numbers without * were called inactive; ! = not confirmed by another sample; [ ] = remark or other dose. An excerpt weighted towards active compounds, which were near 1.6% of everything screened.

For CCOC(=O)CC(NC(=O)CCc1c(C)nc2nc(C)nn2c1C)c1ccc(OC(C)C)cc1 (stereo not given) the results were gsp antagonist 8%, Giardia killer 5, Coupling enz 4, gsp ag inconclusive, RXFP1 ag 18µM* and RXFP1 antag -6.
For O=C(c1ccc(F)cc1)N1CCC(c2nc3ccccc3s2)CC1 the results were RXFP1 ag -3% and RXFP1 antag 0.
`CCOC(=O)CNC(=O)C1(NC(=O)CNC(=O)OCc2ccccc2)CCCC1` gave gsp antagonist 7%, Giardia killer 9, gsp ag -19% and RXFP1 antag -5.
Screening Cc1cccc(OCC(O)Cn2c(=N)n(CCN3CCCCC3)c3ccccc32)c1 (stereo not given) returned gsp antagonist 18%, Giardia killer -16, Coupling enz 2, gsp ag -5%, RXFP1 ag 2% and RXFP1 antag -63*!.
CC1CN(C2=Nc3cccc4cccc2c34)CC(C)O1 (stereo not given) was read as gsp antagonist -42%, Giardia killer 16, Coupling enz -46*, gsp ag -35%, RXFP1 ag 3% and RXFP1 antag -10.
Screening CCC(NC(=O)Nc1ccc(O)cc1)(C(F)(F)F)C(F)(F)F returned gsp antagonist -8%, Giardia killer 3, Coupling enz -43*, gsp ag inconclusive, RXFP1 ag -1% and RXFP1 antag 1.
For O=[S+]([O-])([O-])c1ccc2c(c1)cc([S+](=O)([O-])[O-])c1nn(-c3ccc(/C=C/c4ccc(-n5nc6c([S+](=O)([O-])[O-])cc7cc([S+](=O)([O-])[O-])ccc7c6n5)cc4[S+](=O)([O-])[O-])c([S+](=O)([O-])[O-])c3)nc12 the results were Giardia killer -20.
Screening Cc1c2cc(O)c(=O)cc-2oc2cc(O)c(O)cc12 returned gsp antagonist inconclusive, Giardia killer 3, Coupling enz -54*!, gsp ag 8%, RXFP1 ag 2% and RXFP1 antag -4.
`COc1ccc(Nc2nnc(-c3ccc(O)cc3)c3ccccc23)cc1` gave gsp antagonist 25µM*, Giardia killer 13, Coupling enz -9, gsp ag -1%, RXFP1 ag 3% and RXFP1 antag -6.
COc1cc(C(=O)Oc2ccc3c(c2)OCC3=O)cc(OC)c1OC was read as gsp antagonist 13%, Giardia killer -8, Coupling enz 2, gsp ag -41%, RXFP1 ag -1% and RXFP1 antag -7.
`Cc1sc2ncnc(N3CCC(C(=O)NNC(=O)COc4ccccc4Cl)CC3)c2c1C` gave gsp antagonist inconclusive, Giardia killer 2, gsp ag -4%, RXFP1 ag 0% and RXFP1 antag inconclusive.
O=C1CCCC2=C1C1O[C@](CCCCN3C(=O)c4ccccc4C3=O)(Cc3ccccc31)O2 was read as Coupling enz 1 and RXFP1 ag 0%[11.5 µM].
Cc1sc2ncnc(N3CCC(C(=O)NNC(=O)COc4cccc(C(F)(F)F)c4)CC3)c2c1C was read as gsp antagonist 50µM*, Giardia killer -14, gsp ag 28%, RXFP1 ag 2% and RXFP1 antag -31.
For COc1ccc(C(=O)Oc2ccc[nH]c2=O)cc1 the results were gsp antagonist 2%, Giardia killer 8, Coupling enz -5, gsp ag 5%, RXFP1 ag -3% and RXFP1 antag 3.
`Cc1cc(C)c(O)c(-c2cc(C(=O)Nc3ccc(S(=O)(=O)N4CCOCC4)cc3)[nH]n2)c1` gave gsp antagonist 28µM*, Giardia killer -9, Coupling enz 0, gsp ag 1%, RXFP1 ag 0% and RXFP1 antag -3.
COc1ccc(OC)c(CCNC(=O)c2ccc3c(c2)N(Cc2ccc(F)cc2)CCS3)c1 was read as gsp antagonist inconclusive, Giardia killer 12, Coupling enz -6, gsp ag 1%, RXFP1 ag 17% and RXFP1 antag 26.
COc1cccc(CNC(=O)c2oc3c(c2C)-c2nn(Cc4cccc(Cl)c4)cc2CC3)c1 was read as RXFP1 ag 0% and RXFP1 antag -118*.
For O=C(CN1C(=O)C2CC=CCC2C1=O)Nc1nc(-c2ccc(F)cc2)cs1 (stereo not given) the results were gsp antagonist -28%, Giardia killer -9, gsp ag 20%, RXFP1 ag 1% and RXFP1 antag -84*.
Screening CSc1ccc(CCNC(=O)CCc2nnc3ccc(NCCCN4CCCC4=O)nn23)cc1 returned gsp antagonist -2%, Giardia killer -1, Coupling enz 1, gsp ag inconclusive, RXFP1 ag inconclusive and RXFP1 antag -70*.
For Cc1oc2c(c1C(=O)N1CCC(C)CC1)C(=O)c1ccccc1C2=O the results were gsp antagonist 10%, Giardia killer inconclusive, Coupling enz -46*, gsp ag -3% and RXFP1 ag 0%.
Screening OC[C@H]1NC[C@H](O)[C@@H](O)[C@@H]1O returned Coupling enz -1.
CN(C)CCC1(c2ccc(Cl)cc2)Cc2ccccc2C(=O)O1 (stereo not given) was read as Coupling enz 0.
Cc1cccc2c(N=NC(=O)c3ccc(NS(=O)(=O)c4cccs4)cc3)c(O)[nH]c12 was read as gsp antagonist 25µM*, Giardia killer -17, gsp ag -3%, RXFP1 ag 0% and RXFP1 antag -9.
For NNc1nncc2ccccc12 the results were Coupling enz -59*! and RXFP1 antag 4.
For COc1ccc(CCNc2nc(-c3ccc(O)cc3)cs2)cc1OC the results were gsp antagonist 35µM*, Giardia killer inconclusive, Coupling enz 0, gsp ag 7%, RXFP1 ag 3% and RXFP1 antag -10.
COCCn1c(=O)c(-c2ccccc2)nc2cnc(Oc3ccccc3)nc21 was read as Coupling enz -2.
CCOc1ccc(C2C(C#N)=C(N)SC(N)=C2C#N)cc1OCC was read as gsp antagonist 17%, Giardia killer -3, Coupling enz -22, gsp ag inconclusive, RXFP1 ag 11% and RXFP1 antag 8.
For CCOC(=O)N1CCC(n2c(=O)[nH]c3cc(Cl)ccc32)CC1 the results were RXFP1 antag -20.
For CC(=O)OCC1=C[C@H]2[C@@H]3C(C)(C)[C@]3(OC(C)=O)C[C@@H](C)[C@]2(O)[C@@H]2C=C(C)C(=O)[C@@]2(O)C1 the results were Coupling enz -6.
Cc1ccc(Oc2ccc3c(c2)C(=O)N(c2ccc(S(=O)(=O)Nc4nccs4)cc2)C3=O)cc1 was read as gsp antagonist inconclusive, Giardia killer 10, Coupling enz 6, gsp ag 38%, RXFP1 ag 0% and RXFP1 antag -107*.
